# In PubChem BioAssay AID489012 (National Center for Advancing Translational Sciences (NCATS), 2010):
# Results filed as inconclusive are left out. Entries that show only a call come without a potency. Calls of active or inactive are those of the source. The call rests on the fitted dose curve; in most records, active means well fitted activation curve with a large enough effect; inconclusive means small, poorly fitted or top-dose-only effect; inactive means no such curve, though single readings can be large or run the other way.
# Molecular target: Relaxin receptor 1 (Homo sapiens) (UniProt Q9HBX9)
# Sequence (Q9HBX9 whole entry, looked up): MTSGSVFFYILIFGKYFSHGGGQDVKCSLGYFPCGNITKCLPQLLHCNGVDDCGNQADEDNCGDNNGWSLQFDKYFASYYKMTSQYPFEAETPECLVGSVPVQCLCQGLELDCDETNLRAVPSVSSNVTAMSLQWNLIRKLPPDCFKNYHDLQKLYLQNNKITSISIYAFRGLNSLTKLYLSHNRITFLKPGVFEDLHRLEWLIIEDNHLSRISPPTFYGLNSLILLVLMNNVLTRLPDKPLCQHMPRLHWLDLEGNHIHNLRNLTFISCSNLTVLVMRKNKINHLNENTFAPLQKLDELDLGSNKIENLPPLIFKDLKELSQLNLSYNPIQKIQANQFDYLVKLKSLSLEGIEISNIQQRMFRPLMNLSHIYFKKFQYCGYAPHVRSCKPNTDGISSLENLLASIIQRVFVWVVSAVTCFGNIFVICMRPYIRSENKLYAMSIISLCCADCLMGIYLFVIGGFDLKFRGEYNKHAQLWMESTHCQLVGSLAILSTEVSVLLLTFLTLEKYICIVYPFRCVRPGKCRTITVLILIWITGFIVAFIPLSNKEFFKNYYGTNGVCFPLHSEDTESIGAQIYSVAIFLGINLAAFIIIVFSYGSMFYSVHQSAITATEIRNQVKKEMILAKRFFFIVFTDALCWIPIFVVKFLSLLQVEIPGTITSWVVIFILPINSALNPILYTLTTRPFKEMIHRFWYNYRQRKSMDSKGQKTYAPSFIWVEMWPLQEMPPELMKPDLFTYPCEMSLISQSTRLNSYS
# Assay: qHTS Assay for Agonists of the Relaxin Receptor RXFP1: RXFP1 Hit Validation; further: nearly all actives have a fitted effect of over 65% in size;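 on activation: cAMP rise lowers the TR-FRET signal in lysed cells with PDE4 inhibitor present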
# Conditions: HEK293T-RXFP1 cAMP TR-FRET, 30 min; series mostly up to 115 µM
# Potency means the concentration at half of the fitted maximal effect.
row,Structure (SMILES),Potency
1,CC(C)n1cnc2c(N(C)c3cccc(Cl)c3)nc(N(CCO)CCO)nc21,inactive
2,Cc1cccn2c(=O)c(/C=C3\SC(=S)NC3=O)c(NCCCN3CCOCC3)nc12,7.74 µM (active)
3,O=C(CCc1nnc2ccc(NCCCN3CCCC3=O)nn12)NCc1ccccc1Cl,inactive
4,CCOc1ccc2cc(C#N)c(SCC(=O)NC(C)CC)nc2c1 (stereo unspecified),4.88 µM (active)
5,O=C(Nc1ccccc1C(=O)O)c1ccc(NC(=O)C2CC2)cc1,inactive
6,Cc1ccc(C(=O)Nc2ccccc2C(=O)NCc2ccco2)cc1,inactive
7,COc1ccccc1NC(=O)c1sc2nc3n(c(=O)c2c1C)CCC3,inactive
8,Nc1cc2ccncc2c2ccccc12,inactive
9,CCOC(=O)/C(C#N)=C/c1c(N2CCN(CC)CC2)nc2c(C)cccn2c1=O,inactive
10,CCc1nn(CC(=O)NCCCN2CCOCC2)c(=O)c2cc3sccc3n12,inactive
11,CC(=O)CCCCn1c(=O)c2c(ncn2C)n(C)c1=O,inactive
12,O=C(Nc1ccccc1C(=O)NCCc1ccc(O)cc1)c1ccco1,inactive
13,C=CCNc1ncnc2c1ncn2C1OC(CO)C(O)C1O (stereo unspecified),inactive
14,O=[N+]([O-])c1cc2c(c(CSc3nnc4ccccn34)c1)OCOC2,30.9 µM (active)
15,Cc1cc(NC(=O)CSc2ncnc3c2cnn3-c2cccc(Cl)c2)no1,inactive
16,CCC1(C)Cc2c(sc3c2c2ncnn2c2nnc(SCC(=O)NCc4ccco4)n32)CO1 (stereo unspecified),12.3 µM (active)
17,O=C(Nc1ccc(Cl)cc1)Nc1ccccc1Sc1ncc([N+](=O)[O-])s1,inactive
18,CC[n+]1ccc(/C=C/c2ccc(N(C)C)cc2)c2ccccc21,inactive

row,Structure (SMILES),Potency
1,CCN(CC)CCCN1C=C2C(=O)C(C)(OC(=O)C3CCCC3)C(=O)C=C2C=C1c1ccsc1 (stereo unspecified),inactive
2,COc1ccc(C(=O)Nc2ccc(S(=O)(=O)Nc3onc(C)c3C)cc2)c(OC)c1,5.95 µM (active)
3,CCOC(=O)c1sc(NC(=O)CCc2ccc(OC)cc2)nc1C,15.4 µM (active)
4,Nc1c(S(=O)(=O)O)cc(NC(=O)c2ccccc2)c2c1C(=O)c1ccccc1C2=O,inactive
5,O=C(O)CCC(=O)N1CCN(c2nc(-c3ccccc3Cl)c3cc(Br)ccc3n2)CC1,inactive
6,COc1ccc(S(=O)(=O)Nc2ccccn2)c(C)c1C,inactive
7,Cc1cc(C)n(C(=O)CCCn2cc([N+](=O)[O-])cn2)n1,inactive
8,COc1ccc(CC(=O)N/N=C/c2cccnc2)cc1OC,inactive
9,O=C(Nc1ccccc1C(=O)NCc1ccco1)c1ccco1,inactive
10,COC(=O)Cn1cnc2c(C#N)c3n(c2c1=O)CCCC3,24.5 µM (active)
11,O=C(O)c1ccc(CN2C(=O)c3ccc(C(=O)O)cc3C2=O)cc1,inactive
12,COC(=O)c1c(NC(=O)c2cccc(N3C(=O)CCC3=O)c2)sc2c1CCN(C(C)=O)C2,inactive
13,CN(Cc1ccccc1)C(=O)c1ccccc1NC(=O)c1ccco1,inactive
14,O=C(Nc1ccccc1C(=O)N1CCCCC1)c1ccco1,inactive
15,COC(=O)Cn1cnc2c(C#N)c3n(c2c1=O)CCCCC3,13.8 µM (active)
16,O=C(CSc1ccc2nnc(-c3ccncc3)n2n1)NCC1CCCO1 (stereo unspecified),inactive
17,CC(=O)C1C(c2ccccc2)c2c(noc2C)CC1(C)O (stereo unspecified),inactive
18,CCN(CC)S(=O)(=O)c1cccc(N=Nc2c(O)c3ccccc3oc2=O)c1,21.9 µM (active)
